Values without a mark were called inactive.
Experiment: viability profiling in MM1S myeloma cells – cell-based, resazurin fluorescence, basal, 24 h, PK04 Diversity Set, profiling panel (AID 1174);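 also: MM1S multiple myeloma cell line; test concentration not given here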
Conditions: higher = more signal, called active from +8 up or from −8 down
In the case of `COCCOC(=O)N1C(=O)[C@@]2(c3cc(C#CC4=CCCCC4)ccc31)[C@H](C(=O)NC[C@H](O)c1ccccc1)[C@H]1C(=O)O[C@H](c3ccccc3)[C@H](c3ccccc3)N1[C@@H]2c1ccc(OCCO)cc1`, the z-score was -1.68.
In the case of `CCC#CCN(Cc1ccccc1Br)[C@H](/C=C/c1ccccc1)[C@@H](O)Cc1ccccc1`, the z-score was 0.753.
Compound `C=C(CCCC)/C(=C/C[C@@H](OC(=O)c1ccncc1)c1cccc(OCCO)c1)c1cc(C(=O)OC)ccc1OC` has a z-score of -0.73.
`NC(=O)NCC#Cc1ccc2c(c1)[C@]1(C(=O)N2)[C@H](c2ccccc2OCCO)N2[C@H](c3ccccc3)[C@H](c3ccccc3)OC(=O)[C@H]2[C@@H]1C(=O)N1CCN(c2ncccn2)CC1` showed a z-score of -0.17.
For `O=C1OCC=C[C@H]2OC34C=CCN(Cc5ccccc5)C(=O)[C@H]3N(CCO)C(=O)[C@@H]4[C@@H]12` (stereo partly specified), the z-score was 1.6.
With `Cc1ccc(S[C@]2(C(=O)NC(C)C)CC(=O)N(Cc3cc(C(F)(F)F)cc(C(F)(F)F)c3)[C@@H]2c2ccc(CO)cc2I)cc1` the z-score was -2.27.
In the case of `COc1ccc(C(=O)Nc2ccc(CN3C(=O)[C@]4(O[C@H](CCn5cc(CCO)nn5)[C@@H]([Si](C)(C)c5ccc(OC)cc5)[C@@H]4C)c4ccccc43)cc2)cc1`, the z-score was -6.19.
For `COC(=O)[C@@]1(Cc2ccccc2)[C@H]2c3cc(C(=O)N4CCCC4)n(CCN4CNCC4=O)c3C[C@H]2CN1C(=O)c1ccccc1`, the z-score was 0.327.
`CCCNC(=O)[C@@H]1c2ccccc2C(=O)N(C2CCCCC2)[C@H]1c1ccc(CO)cc1` gave a z-score of -0.206.
Work on `CC(C)C[C@@H]1NC(=O)[C@H]2C[C@@H](C(=O)NCCCCCC[N+](C)(C)C)[C@@H](c3ccc(O)cc3)N2C1=O` yielded a z-score of 0.771.
For `O=C(NCc1ccccc1)[C@@]1(Cc2ccccc2)COC(c2ccc(OCCCO)cc2)=N1`, the z-score was -6.53.
`C=CCN1C(=O)[C@@]2(Cc3ccccc3)N=C(c3ccc(OCCCO)cc3)O[C@H]2c2ccccc21` gave a z-score of -2.82.
`COCCCNC(=O)[C@@H]1c2ccccc2C(=O)N(CC23CC4CC(CC(C4)C2)C3)[C@H]1c1ccc(CO)cc1` showed a z-score of -0.104.
With `[N-]=[N+]=NCc1ccccc1[C@H]1OC(c2ccc(OCCCO)cc2)=N[C@@]1(Cc1ccccc1N=[N+]=[N-])C(=O)NCc1ccccc1` the z-score was -2.31.
`O=C1C2C=CC(C(O)c3ccccc3)N(n3cnnc3)C2C(=O)N1Cc1ccccc1` (stereo unspecified) showed a z-score of -0.468.
In the case of `CCCC[C@@H]1C[C@H]1[C@@H](NC(=O)c1ccccc1)c1ccccc1C(F)(F)F`, the z-score was -0.159.
In the case of `COc1ccc(CCN2C(=O)[C@@]3(c4ccc([N+](=O)[O-])cc4)CC(=O)N(CC45CC6CC(CC(C6)C4)C5)[C@@H]3c3ccc(CO)cc32)cc1`, the z-score was 0.954.
With `O=C1O[C@@H](c2ccccc2)[C@@H](c2ccccc2)N2[C@@H](c3ccc(OCCO)cc3)[C@]3(C(=O)Nc4ccc(C#CCCO)cc43)[C@@H](C(=O)N3CCN(c4ncccn4)CC3)[C@H]12` the z-score was 0.833.
In the case of `Cc1ccc(S[C@]2(C(=O)NC(C)C)CC(=O)N(C3Cc4ccccc4C3)[C@@H]2c2ccc(CO)cc2)cc1`, the z-score was 0.48.
With `O=C1O[C@H](c2ccccc2)[C@H](c2ccccc2)N2[C@H]1[C@@H](C(=O)Nc1nc3ccccc3s1)[C@]1(C(=O)Nc3ccc(C#CC4=CCCCC4)cc31)[C@H]2c1ccccc1OCCO` the z-score was -0.912.
For `C=CC[C@]1(C(=O)O)N=C(c2ccc(OCCCO)cc2)O[C@H]1c1ccccc1N=[N+]=[N-]`, the z-score was 0.777.
Work on `CCOC(=O)C1=C[C@@H](c2ccccc2)N(S(=O)(=O)c2ccc(C)cc2)[C@H]1c1ccc(F)cc1` yielded a z-score of -0.648.
`C=CCC(OC(C)=O)[C@@H]1[C@@H](N(Cc2cccc3ccccc23)C(=O)c2ccc(C)cc2)c2cc(OCCCO)ccc2N1C(=O)c1ccc(-c2ccccc2)cc1` (stereo partly specified) gave a z-score of 1.01.
With `COc1ccc(-c2cc3c(c(-c4ccccc4)n2)[Si](C(C)C)(C(C)C)O[C@H]3c2ccccc2)cn1` the z-score was 0.117.
Compound `Cc1ccc(S[C@]2(C(=O)O)CC(=O)N(Cc3cc(C(F)(F)F)cc(C(F)(F)F)c3)[C@@H]2c2ccc(CO)cc2I)cc1` has a z-score of -2.57.
With `O=C1O[C@H](c2ccccc2)[C@H](c2ccccc2)N2[C@H]1[C@@H](C(=O)Nc1nc3ccccc3s1)[C@]1(C(=O)Nc3ccc(C#CC4(O)CCCCCC4)cc31)[C@H]2c1ccc(O)cc1` the z-score was -1.55.
`O=C1C2C=CC(C(O)C#Cc3ccccc3)N(Nc3ccccc3)C2C(=O)N1c1ccccc1` (stereo unspecified) gave a z-score of -0.279.
Work on `CN1C(=O)C2C=CC(C(O)C3CC=CCC3)N(Nc3ccccc3)C2C1=O` (stereo unspecified) yielded a z-score of -0.533.
For `COCCCNC(=O)[C@@]1(c2ccc([N+](=O)[O-])cc2)CC(=O)N(C2CCCCC2)[C@@H]1c1ccc(CO)cc1`, the z-score was 0.337.
In the case of `Cc1ccccc1C(O)C1C=CC2C(=O)N(c3ccccc3)C(=O)C2N1Nc1ccc(C#N)cc1` (stereo unspecified), the z-score was 0.132.
Work on `CCOC(=O)C[C@H]1[C@H](OC(=O)Cc2ccc3c(c2)OCO3)[C@@H](NC(=O)c2ccc3ccccc3c2)c2cc(OCCCO)ccc2N1C(=O)Cc1ccc(OC)cc1` yielded a z-score of -0.162.
`COC(=O)[C@@]1(Cc2ccccc2CN=[N+]=[N-])N=C(c2ccc(OCCCO)cc2)O[C@H]1c1ccccc1N=[N+]=[N-]` showed a z-score of -3.44.
Compound `O=C/C=C/c1ccc(/C=C/c2ccccc2)cc1` has a z-score of 0.408.
`CC(C)NC(=O)[C@@]1(Cc2ccccc2I)c2ccccc2C(=O)N(C2CCCCC2)[C@H]1c1ccc(CO)cc1` showed a z-score of 0.224.
For `C=CCC(OC(C)=O)[C@@H]1[C@@H](N(Cc2cccc3ccccc23)C(=O)Cc2ccc(F)cc2)c2cc(OCCCO)ccc2N1C(=O)Cc1ccc2ccccc2c1` (stereo partly specified), the z-score was 0.295.
With `CCCC=C(CCC)[C@@H](NC(=O)c1ccc(C(F)(F)F)cc1)c1ccccc1` the z-score was -0.507.
